Screening data deposited in PubChem by National Center for Advancing Translational Sciences (NCATS).
An excerpt weighted towards active compounds, which were near 19% of everything screened.
TDP1 inh: blocks human tyrosyl-DNA phosphodiesterase 1. recombinant TDP1, AlphaScreen DNA substrate cleavage. Potency, µM (series often up to 130 µM), hits mostly inhibitors. 0.28% of 350,000 active. AID 485290; further: nearly all actives have a fitted effect of over 40% in size
Target sequence (Q9NUW8 whole entry, looked up): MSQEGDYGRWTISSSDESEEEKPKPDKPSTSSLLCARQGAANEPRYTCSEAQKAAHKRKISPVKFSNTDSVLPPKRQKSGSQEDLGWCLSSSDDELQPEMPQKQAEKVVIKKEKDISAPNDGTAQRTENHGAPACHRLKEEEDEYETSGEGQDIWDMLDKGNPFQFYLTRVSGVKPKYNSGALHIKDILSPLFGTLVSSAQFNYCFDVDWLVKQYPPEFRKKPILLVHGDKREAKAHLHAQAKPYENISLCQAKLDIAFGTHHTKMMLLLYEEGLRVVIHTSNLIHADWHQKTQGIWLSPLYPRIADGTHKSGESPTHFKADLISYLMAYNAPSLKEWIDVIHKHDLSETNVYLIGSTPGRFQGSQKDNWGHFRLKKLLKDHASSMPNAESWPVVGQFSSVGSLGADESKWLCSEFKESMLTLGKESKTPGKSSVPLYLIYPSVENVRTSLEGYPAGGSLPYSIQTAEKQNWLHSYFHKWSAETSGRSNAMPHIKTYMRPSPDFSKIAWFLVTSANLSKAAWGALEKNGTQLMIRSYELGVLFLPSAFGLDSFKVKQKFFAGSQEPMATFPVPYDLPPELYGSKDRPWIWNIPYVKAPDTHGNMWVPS
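Steps: enzyme plus compound, 15 min RT; add biotin/phosphotyrosine-FITC oligonucleotide (15 nM final), react 5 min; add donor/acceptor beads (10 ug/ml final), 10 min; read AlphaScreen. Tdp1 at 1 nM final.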
HepG2 tox: HepG2 cytotoxicity, counter-screen for TGF-b inhibitors; Potency, µM (titrated, usually from 46.1 µM), most hits filed as cytotoxic; HepG2 CAGA-GFP viability, ATP luminescence, 18 h; 0.76% of 410,000 active
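CellTiter-Glo luminescence gave cytotoxicity after 18 hours at 37 degrees C. The cells were HepG2 CAGA-GFP in 1% FBS DMEM, stimulated with 500 pg/mL TGF-beta after compound addition. %Activity was normalised to no-cell wells (complete cell-killing) and DMSO (no toxicity), and curves were fitted and classified.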
DT40 TDP1 CPT: growth inhibition of DT40 Tdp1-/-;hTDP1 cells with camptothecin (screen for TDP1 inhibitors); chicken DT40 Tdp1-/-;hTDP1 cells + 20 nM CPT, ATP luminescence, 48 h; Potency, µM (doses to about 46.2 µM), hits mostly inhibitors; 12% of 420,000 active; further: nearly all actives have a fitted effect of over 55% in size
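Chicken DT40 Tdp1-/- cells stably complemented with human TDP1 were seeded at 400 cells/well in medium containing 20 nM camptothecin, exposed to pin-transferred compounds, and grown at 37 °C for at least 48 hr. Viability was read as ATP luminescence.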
DT40 TDP1 no CPT: qHTS for Inhibitors of human tyrosyl-DNA phosphodiesterase 1 (TDP1): qHTS in cells in absence of CPT. DT40 Tdp1-/- hTDP1 cells, no CPT, ATP luminescence, 48 h. Potency, µM (top dose mostly 46.2 µM), actives largely listed as inhibitors. 15% of 420,000 active. AID 686978, 2013; further: nearly all actives have a fitted effect of over 55% in size
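DT40 Tdp1-/-;hTDP1 cells, no CPT (DMSO vehicle only), 400 cells/well; compounds pin-transferred; ≥48 hr, 37 °C; CellTiter-Glo 30 min RT dark, luminescence read.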
TGFb inhibitor: TGF-b pathway inhibition | HepG2 CAGA-GFP TGF-b/SMAD3 reporter, GFP fluorescence, 18 h; TGF-beta stimulated, 500 pg/mL final | Potency, µM (series often up to 46.1 µM), actives largely listed as inhibitors | 1.2% of 410,000 active | AID 588855; further: nearly all actives have a fitted effect of over 65% in size
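HEPG2 CAGA-GFP cells (1000/well, DMEM with 1% FBS) were pre-incubated 2 h at 37 degrees C, given compound by pin tool, then stimulated with TGF-beta at 500 pg/mL final for 18 h before per-cell GFP fluorescence imaging.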
IL1B secr inh: inhibitors of inflammasome signaling (IL-1 beta secretion) | THP-1 LPS/ATP IL-1B secretion, AlphaLISA, 16 h; active compounds read low | AID 743279 | activity change, % at 57.5 µM | 4.7% of 360,000 active; in the data active means activity change below about -50%; inconclusive means mostly about -30% to -49%
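THP-1 cells pretreated 1 hr with compounds (up to 57.5 uM final), then stimulated with LPS (250 ng/mL final) plus ATP (1.25 mM final); secreted IL-1B measured by AlphaLISA after 16 hr, decreased signal indicating inhibition.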
A number is an active result; - = inactive; ? = inconclusive; . = no result shown; [ ] = dose if it differs, or a comment. Unless noted, the call rests on the fitted dose curve; in most records, active means well fitted curve in the direction sought with a large enough effect; inconclusive means small, poorly fitted or top-dose-only effect, or another doubt; inactive means no such curve, though single readings can be large; an effect the other way counts as inactive or inconclusive.

SMILES	TDP1 inh	HepG2 tox	DT40 TDP1 CPT	DT40 TDP1 no CPT	TGFb inhibitor	IL1B secr inh
COc1ccc(-c2nc(-c3ccccc3)c(Nc3c(C)cccc3C)o2)cc1	-	.	.	.	.	.
COc1ccc(-c2cc3nc(C)c(CCC(=O)N4CCN(c5ccc(F)cc5)CC4)c(C)n3n2)c(OC)c1	-	-	23.1µM	16.4µM	-	.
CCCCCCCCCCCCOCC1CO1 (stereo not given)	-	.	.	.	.	.
C[C@H](c1ccccc1)N1C[C@@H](COCc2ccccc2)Oc2cc(N3CC[C@@H](O)C3)ccc2S1(=O)=O	.	.	21µM	23µM	.	-
Cc1cc(C(F)(F)F)n2[nH]c(=O)c(N=Nc3ccccc3)c2n1	-	-	-	-	-	-
COc1cc(OC)c(NC(=O)CCCn2nc(C)c3c(C)n(-c4ccccc4)nc3c2=O)cc1Cl	-	-	?	?	-	.
O=C(NCc1ccc(F)cc1)C1CCCN1S(=O)(=O)c1ccccc1C(F)(F)F (stereo not given)	-	-	13µM	?	-	-
CC(C)(C)NC(=O)CSC(=Nc1cccc(F)c1)NC#N	-	-	?	?	-	-96.7
CCOC(=O)c1ccc(O)c(-n2cc3c(c2-c2ccccc2)c(=O)n(C)c(=O)n3C)c1	.	-	?	15µM	-	-
Cc1nc(SCC(=O)NCC2CCCO2)c2cc(-c3ccccc3)sc2n1 (stereo not given)	-	-	?	?	-	-
CCOc1ccccc1-c1noc(CSc2nnc(-c3ccncc3)n2-c2ccc(F)cc2)n1	-	-	-	16.4µM	-	.
Cn1c2cc(S(C)=O)sc2c2cnn(Cc3cccc(N)c3)c(=O)c21 (stereo not given)	-	.	.	.	.	.
O=C(Nc1cccnc1)C1Cc2c(-c3cccc(F)c3)ccnc2O1 (stereo not given)	.	-	?	?	-	-
CCOc1ccccc1NC(=O)C(CC)Sc1nc2ccncc2[nH]1 (stereo not given)	-	-	?	16µM	-	-
CCc1ccc(-n2nc(CO)c(C(=O)NCCOC)n2)cc1	-	-	-	-	?	.
Cc1nn(-c2nc(-c3ccc(F)cc3)cc(C(F)(F)F)n2)c(C)c1Br	-	-	?	18µM	-	.
COc1ccccc1CNC(=O)c1nn(C)c2c1CS(=O)(=O)c1ccccc1-2	-	-	-	?	-	-
O=C(Nc1ccccc1)c1cccc(N2CCCS2(=O)=O)c1	-	-	-	-	-	.
CCCCN(C)c1c(C)nc2ccc(C(=O)NCc3ccc4c(c3)OCO4)cn12	.	-	?	23.1µM	?	-
O=C(O)CCNC(=O)OCC1c2ccccc2-c2ccccc21	.	-	8.2µM	?	-	-
Nc1ncnc2c1nc(Br)n2C1OC(CO)C(O)C1O (stereo not given)	-	.	?	2.31µM	.	.
CCc1nc2c(OCc3c(C)noc3C)cccn2c1N(C=O)Cc1ccccc1	.	-	?	21µM	-	-
Cc1ccc(O)c(Nc2c3ccccc3nc3ccccc23)c1	.	-	16µM	?	?	-95
Cc1ccc(N(CC(=O)NCC(O)c2ccccc2)S(=O)(=O)c2ccc(C)cc2)cc1 (stereo not given)	-	-	-	-	-	-94
CSc1ccccc1OCc1cc(C(=O)N2CCNC(=O)C2)no1	-	-	-	-	-	-
SMILES	TDP1 inh	HepG2 tox	DT40 TDP1 CPT	DT40 TDP1 no CPT	TGFb inhibitor	IL1B secr inh
CC(=O)C(C(C)=O)C1(O)C(=O)c2ccccc2C1=O	-	-	26µM	23µM	?	-
N#Cc1ccccc1CSc1nnc(-c2ccccc2)o1	-	-	.	.	-	.
COc1cc(OC)c(NC(=O)c2c(C)oc3ncnc(N4CCCCC4)c23)cc1Cl	-	-	-	-	-	.
COc1ccc(NC(=O)c2sc3nc(C)c(C(=O)Nc4ccc(C)cc4C)c(-c4sccc4C)c3c2N)cc1	-	-	-	-	-	.
CN1CCN(C(=O)c2cnn(-c3ccccc3)c2NC(=O)c2ccc(Br)cc2)CC1	.	-	-	-	-	-
COc1ccc(/C=N/N2CCOCC2)cc1Cn1nc(C)c([N+](=O)[O-])c1C	-	-	-	?	-	-
CCCC(=O)N1c2nc(C(C)C)nn2C2(CCCCC2)[C@@H]2CCCC[C@@H]21	-	-	10.3µM	9.2µM	?	.
CS(=O)(=O)N(CC(=O)NC1CCCCC1)Cc1ccc(F)cc1	-	-	-	-	-	-
CSc1ccc(Cn2c(C)c(C(=O)NCc3ccco3)sc2=O)cc1	.	-	?	?	-	-101
O=C(CN1CCN(CC(=O)Nc2ccccc2Cl)CC1)NCC1(N2CCOCC2)CCCCC1	-	-	?	?	-	-
CN1CC[C@@]2(CCCN(C(=O)c3cc(C(F)(F)F)cc(C(F)(F)F)c3)C2)C1	.	.	-	-	.	.
CCOC(=O)C1CCN(S(=O)(=O)c2ccc(N3CCCCS3(=O)=O)cc2)CC1	-	-	-	-	?	.
CCOC(=O)c1noc2ncnc(Nc3cccc(C(F)(F)F)c3)c12	-	-	-	-	-	.
Cc1cc(N2CCN(C)CC2)nc2ccc(NC(=O)c3ccc(C(C)(C)C)cc3)cc12	-	13µM	7.3µM	4.6µM	?	.
Cc1ccc2nc(Cl)c3cc(C(=O)NCCCN4CCCC4)sc3c2c1	-	-	5.8µM	5.8µM	?	-
S=C(c1ccc(N2CCCC2)c(Br)c1)N1CCCCC1	-	-	21µM	23µM	-	-
CCOc1ccc(/C=N/NC(=O)c2cc3c(OC)cc(OC)c(OC)c3[nH]2)cc1	.	-	?	?	-	-
O=C(COc1coc(CN2CCc3ccccc3C2)cc1=O)Nc1ccccc1F	-	-	-	-	-	-
Nc1c(C(=O)c2ccccc2)sc2c1c(=O)[nH]c(=O)n2-c1ccccc1	-	-	-	-	?	-
